Among all 47,000 compounds or so, about 2,500 (5.3%) were called active. This excerpt belongs to a sample that is enriched for actives. Values without a mark were called inactive. Rule as the data show it: active = inhibition above about 30%; inactive = the rest. *1 amine or outer side, *2 acyl side, *3 side chain or, on linkers, in order; H or OH if unused. Where a SMILES comes first, the peptide text is derived from it. [ ]: non-standard residue; d: D form. ξ: configuration not given here. ξβ3hGly(undecyl) = CCCCCCCCCCCC(CC(=O)[*:2])N[*:1]

Ubiquitin carboxyl-terminal hydrolase 30 (Homo sapiens), sequence (Q70CQ3 whole entry, looked up): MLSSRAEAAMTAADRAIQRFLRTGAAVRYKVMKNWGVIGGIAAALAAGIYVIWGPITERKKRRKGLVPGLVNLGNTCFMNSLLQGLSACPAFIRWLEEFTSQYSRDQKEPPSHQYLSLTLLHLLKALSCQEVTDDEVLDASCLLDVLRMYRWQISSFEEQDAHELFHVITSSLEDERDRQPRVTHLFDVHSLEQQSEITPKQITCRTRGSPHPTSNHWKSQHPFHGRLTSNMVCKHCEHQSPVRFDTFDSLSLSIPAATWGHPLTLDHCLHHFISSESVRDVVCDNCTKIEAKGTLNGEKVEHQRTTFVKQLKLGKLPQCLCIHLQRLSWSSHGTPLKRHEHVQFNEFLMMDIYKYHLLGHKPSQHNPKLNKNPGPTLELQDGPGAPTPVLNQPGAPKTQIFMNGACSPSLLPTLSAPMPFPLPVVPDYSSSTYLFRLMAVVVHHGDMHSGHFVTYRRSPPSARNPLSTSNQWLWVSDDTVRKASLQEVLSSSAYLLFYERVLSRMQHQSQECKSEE

The test has as its target Ubiquitin carboxyl-terminal hydrolase 30 (Homo sapiens) (UniProt Q70CQ3). Put plainly: blocks human USP30 ubiquitin-rhodamine cleavage (AID 1645860). Conditions: purified USP30, Ub-rhodamine cleavage fluorescence; at 25 µM; stronger effect = higher value.
The term inhibition denotes the relative decrease from the control value, in per cent. As to `CC(=O)c1cccc(Nc2c(C(=O)N3CCCC3)cnc3nc(C)ccc23)c1`, the inhibition was -35.8%.

Consider `CCCCOc1ccc(C(=O)Nc2ccc3c(c2)CCC(=O)N3CCC)cc1`, for which the inhibition is 46.1% (active).

As to `CCOc1ncccc1C(=O)OCC(=O)c1ccc2c(c1)-c1ccccc1C2`, the inhibition is -153%.

On to `Cc1nn(-c2cccc(F)c2)c2c1C(C(=O)c1cc3ccccc3o1)CC(=O)N2` (stereo not drawn), for which the inhibition was 2.53%.

With `O=C(O)C[C@@H]1CCN(C(=O)C2CCCCC2)C[C@@H]1CC1=NCCc2ccccc21`, the inhibition is -65%.

For `COc1ccc(C)cc1NC(=O)COC(=O)C1(c2ccccc2F)CCCC1`, the inhibition was 22.5%.

With `CCCc1cc(=O)oc2cc(OCC(=O)NCc3ccc(OC)cc3)ccc12`, the inhibition is 62.1% (active).

As for `C[C@]12C(=O)N(c3cccc(C(=O)NCCN4CCOCC4)c3)C(=O)N1CCc1c2[nH]c2ccccc12`, the inhibition is 12.9%.

Take `COc1cc(O)ccc1CN1CCCC12Cc1ccccc1CNC2=O` (stereo not drawn): the inhibition is -28%.

For `c1ccc(-c2ccc(NCc3ccc4c(c3)OCO4)nn2)cc1`, the inhibition was 33.6% (active).

For `COc1ccc(NC(=O)CS(=O)(=O)c2cn(CC(=O)N3CCCC3)c3ccccc23)cc1`, the inhibition is 30.4% (active).

In the case of `COc1ccc(-c2nc(-c3nnn(Cc4cccc(F)c4)c3C)no2)cc1`, the inhibition was 8.22%.

Consider `O=C(COC(=O)c1ccc(F)cc1)NC1CCCc2ccccc21` (stereo not drawn), for which the inhibition is -8.55%.

In the case of `O=C(N[C@@H]1C[C@@H](Oc2cccc(F)c2)[C@H](O)[C@H]1N1CCCC1)C1CCOCC1`, the inhibition was -0.94%.

On to `O=C(Cn1cccc(-c2nc(-c3ccccc3)no2)c1=O)Nc1ccccc1F`, for which the inhibition was -12.8%.

Consider `Cc1nc(N(C)C)cc(N2CCN(C(=O)Nc3ccc4c(c3)OCCO4)CC2)n1`, for which the inhibition is -13.9%.

As for `Cc1ccc(Nc2nc(O)c(CC(=O)Nc3ccc(C(C)C)cc3)s2)cc1C`, the inhibition is 0.202%.

Turning to `O=C([C@H]1CCCO1)N1C[C@H](OCc2cccnc2)[C@H]2COC[C@H]21`, the inhibition is 2.01%.

With `CSc1cccc(NC(=O)CCn2c(=O)c3cccn3c3ccccc32)c1`, the inhibition was 32.6% (active).

For `O=C(CN(c1ccc(Cl)cc1Cl)S(=O)(=O)c1ccccc1)NCc1ccncc1`, the inhibition is 2.13%.

Turning to `COc1ccccc1OCC(=O)Nc1cc(C(F)(F)F)ccc1N1CCCCC1`, the inhibition was -1.33%.

On to `CN1C(=O)c2ccccc2C(C(=O)N2CCc3ccccc3C2)C1c1cccs1` (stereo not drawn), for which the inhibition was 25%.

Turning to `O=C(NC1CCCCCC1)c1nc(Cn2cnc3ccccc3c2=O)no1`, the inhibition was 9.85%.

Take `CCN1CCN(C(=O)c2cnn(-c3cc(-c4nc(C5CC5)no4)ccn3)c2C)CC1`: the inhibition is 1.81%.

Regarding `CC(=O)Nc1ccc(S(=O)(=O)N2CCC(CN3CCCC(C)C3)CC2)cc1` (stereo not drawn), the inhibition is -7.71%.

For `C[C@@H]1O[C@@H](OC2[C@H](Oc3cc(O)c4c(c3)OC(c3ccc(O)cc3)CC4=O)O[C@H](CO)[C@@H](O)[C@@H]2O)[C@H](O)[C@H](O)[C@H]1O` (stereo partly drawn), the inhibition is 33% (active).

Regarding `Cc1ccc(CNC(=O)CCCn2c(=O)c3sccc3n(CC(=O)OCc3ccccc3)c2=O)cc1`, the inhibition is 70.7% (active).

For the compound `COC(=O)c1cc(NC(=O)c2cccnc2)ccc1N1CCOCC1`, the inhibition was -17.6%.

In the case of `Cc1ccc(C(=O)N2CCC3(CC2)CCN(c2cnn(C)c2)C3=O)cc1`, the inhibition was 17.1%.

`CCOC(=O)C1CCCN(c2cc3n(c(=O)n2)CCc2cc(OC)c(OC)cc2-3)C1` (stereo not drawn): the inhibition is -59.6%.

With `CC(CNC(=O)c1csc(C(=O)N2CCCC2)n1)c1ccccc1` (stereo not drawn), the inhibition is -12%.

On to `COc1ccc(CN=C2NS(=O)(=O)C(c3ccc(F)cc3)=C2C)cc1OC`, for which the inhibition was 37% (active).

With `Cc1nc2nc(NCc3ccccc3)[nH]n2c(=O)c1CCC(=O)N1CCC(C)CC1`, the inhibition was 0.108%.

As to `COc1ccc(CNC(=O)c2ccccc2N2C(=O)N3CCc4c([nH]c5ccccc45)[C@@]3(C)C2=O)cc1`, the inhibition was 41.7% (active).

For the compound `CCC(C(=O)Nc1ccc(-c2cn3cccnc3n2)cc1)c1ccccc1` (stereo not drawn), the inhibition was -89.6%.

With `COCCCNC(=O)[C@H](Cc1ccccc1)NC(=O)N1CCn2c1nc1ccccc12`, the inhibition is 1.89%.

On to `CCc1ccc(-n2c(=O)c3ccccc3n(CC(=O)NCCC3=CCCCC3)c2=O)cc1`, for which the inhibition was 41% (active).

Consider `O=C(NC1CCCC1)c1csc(C(=O)N2CCCC2)n1`, for which the inhibition was 3.97%.

`CC(C)(C)c1ccc(Oc2ccc(NC(=O)c3ccc4c(c3)CCO4)cn2)cc1`: the inhibition was 34.9% (active).

With `Cc1cccc(NC(=O)c2csc(-c3cn(C)c4ncccc34)n2)c1`, the inhibition was -7.75%.

As for `Cc1cc2oc(C(=O)Nc3ccc4c(c3)NC(=O)CO4)c(C)c2cc1Cl`, the inhibition was 19.5%.

For the compound `CCNC(=O)c1ccc2c(c1)nc1n2CCN(CC2CCCO2)C1` (stereo not drawn), the inhibition is -93.9%.

In the case of `O=C(CSc1ncnc2c1nnn2-c1ccc(F)cc1)N1CCc2ccccc21`, the inhibition was 3.49%.

On to `CC(=O)N1C[C@H]2C3(CCN(C(=O)c4cc(C)on4)CC3)CC[C@@]2(C(=O)N(C)C)C1`, for which the inhibition is 0.149%.

For the compound `O=C1CN(C(=O)c2cccc3ccccc23)C(c2ccc(F)cc2)c2cc(Br)ccc2N1` (stereo not drawn), the inhibition is 16%.

Turning to `O=C1C(O)=C(c2ccc(O)c(O)c2)C(=O)C(O)=C1c1ccccc1`, the inhibition was 50.5% (active).

On to `Cc1nc(C)n(CC2CCCCN2Cc2ncc(C(C)(C)C)o2)n1` (stereo not drawn), for which the inhibition was -97.5%.

For the compound `COc1ccc2ccccc2c1S(=O)N1CCN(c2ccccc2F)CC1` (stereo not drawn), the inhibition was 1.36%.

Take `CCCCCCCCCCCC1CC(=O)NC(CC(N)=O)C(=O)NC(Cc2ccc(O)cc2)C(=O)NC(CC(N)=O)C(=O)NC(CCC(N)=O)C(=O)N2CCCC2C(=O)NC(CC(N)=O)C(=O)NC(CO)C(=O)N1` (stereo not drawn) (cyclo([ξβ3hGly(undecyl)]NYNQPNS); configuration not given here): the inhibition is -32.4%.

As for `Cn1cc(-c2nc(C(=O)Nc3ccc(F)cc3)cs2)c2cccnc21`, the inhibition was 62.1% (active).

Consider `CSc1cccc(NC(=O)COc2ccc(C(=O)c3ccccc3)cc2)c1`, for which the inhibition is -4.48%.

With `Cc1cccc(NC(=O)Cn2c(=O)n(Cc3nc(C)no3)c(=O)c3ccccc32)c1`, the inhibition is 14.7%.

With `Cc1nc2cc3c(cc2n1CC(=O)NCCc1ccccc1)OCCO3`, the inhibition is -5.99%.

For `CC(=O)N1CSCC1C(=O)N1CCC2(CC1)CNC(=O)c1ccccc1O2` (stereo not drawn), the inhibition is 6.33%.

Consider `CC(CCc1ccccc1)NCc1c(C(=O)O)n(Cc2ccccc2F)c2ccccc12` (stereo not drawn), for which the inhibition is 33.3% (active).

As to `Cc1cc(NC2CCCCC2)n2ncc(-c3ccccc3Cl)c2n1`, the inhibition was -16.5%.

Consider `Cc1cccc(S(=O)(=O)NCCc2cn(C)c3ncccc23)c1`, for which the inhibition was -9.95%.

With `CCOc1ccccc1NC(=O)Nc1cc(-c2nc3ccccc3o2)ccc1OC`, the inhibition was 58.5% (active).

For `CN(CCc1ccccn1)CC(=O)N1CCc2ccccc21`, the inhibition was -0.887%.

For the compound `O=C(Cn1cc(S(=O)(=O)Cc2ccccc2Cl)c2ccccc21)N1CCCCCC1`, the inhibition was -0.265%.

For the compound `COc1ccc(C(=O)CSc2nnc(CC(=O)Nc3ccc(C)cc3)n2C)cc1OC`, the inhibition is 9.07%.

Turning to `COc1ccccc1N(CC(=O)NCc1cccnc1)S(=O)(=O)c1ccc(C)cc1`, the inhibition was -6.24%.

On to `Cc1ccc(C(=O)Nc2nccnc2C(=O)NCc2ccc3c(c2)OCO3)cc1`, for which the inhibition is -13.1%.

Regarding `Cc1cc(O)c(=O)cc2c1C[C@H]1CC(C)(C)/C=C/C[C@@]3(C)Oc4cc(=O)c(O)cc(C)c4C[C@@H]3C[C@H](O)[C@]1(C)O2`, the inhibition is -161%.

Turning to `COc1cccc(C(=O)N[C@@H]2C[C@@H](Oc3ccccc3)[C@H](O)[C@H]2O)c1`, the inhibition was 26.7%.

Turning to `O=c1c2cnc(N3CCCC3)nc2ccn1-c1ccccc1`, the inhibition is 31% (active).

Regarding `Cc1cccc(-c2nnc(-c3cccc(S(=O)(=O)N4CCCC4)c3)o2)c1`, the inhibition was 10.5%.

With `Cc1cccnc1NC(=O)C1c2ccccc2C(=O)N(C)C1c1cccs1` (stereo not drawn), the inhibition is 7.71%.

As for `COCCN1CC(C(=N)N)C(=O)NC1=O` (stereo not drawn), the inhibition is -45.1%.

As for `COc1cccc(NC(=O)Nc2nccn(-c3ccccc3)c2=O)c1`, the inhibition was 39.1% (active).

Turning to `O=C(NCCc1ccccc1)c1ccc2c(=O)nc3c(-c4ccccc4F)n[nH]n3c2c1`, the inhibition was -10.3%.

Regarding `CCOc1ccc(C(=O)C[n+]2cc(-c3ccccc3)n3c2CCC3)cc1`, the inhibition is 30.3% (active).

Turning to `Cn1cc(-c2cnc3n2CCC32CCN(S(=O)(=O)c3cccc(F)c3)CC2)cn1`, the inhibition is -1.9%.

For the compound `CNc1cc(C2CCCN2C(=O)c2cc3c([nH]c2=O)CCC3)ccn1` (stereo not drawn), the inhibition was -20.8%.

For `COCCNc1nn2c(-c3ccc4ccccc4c3)cnc2s1`, the inhibition is 30.2% (active).

As to `N#Cc1ccc(OC(=O)c2cc(S(=O)(=O)N3CCOCC3)c(Cl)cc2Cl)cc1`, the inhibition was 1.53%.

For the compound `Cc1ccc(CCNCc2c(C(=O)O)n(C)c3ccccc23)cc1`, the inhibition was -4.51%.

On to `CNC(=O)c1cc(-c2ccccc2)c(N2CCOCC2)s1`, for which the inhibition was -0.0877%.

Take `CCN1CCC2(CC1)OC(=O)C(C)=C2C(=O)NCc1ccccc1OC`: the inhibition was 3.07%.

Regarding `C=C(NC(=O)C(=C)NC(=O)c1csc(C2=N[C@@H]3c4csc(n4)[C@H]4NC(=O)c5csc(n5)[C@H]([C@](C)(O)[C@@H](C)O)NC(=O)C5CSC(=N5)/C(=C/C)NC(=O)C([C@@H](C)O)NC(=O)c5csc(n5)[C@]3(CC2)NC(=O)[C@H](C)NC(=O)C(=C)NC(=O)[C@H](C)NC(=O)C([C@@H](C)CC)NC2C=Cc3c(C(C)O)cc(nc3[C@H]2O)C(=O)OC4C)n1)C(N)=O` (stereo partly drawn), the inhibition was -88.3%.

For the compound `CNc1cc(C)nc(C2CN(C(=O)c3ccnn3C(C)C)CCO2)c1` (stereo not drawn), the inhibition was 15.8%.

Turning to `CNC(=O)Nc1ccc(C2(C(=O)NC3CCCC3)CCC2)cc1`, the inhibition is -19.9%.

`O=C(Cc1ccc(F)cc1)Nc1ccccc1Cc1ccccc1`: the inhibition is 27.2%.

Consider `CC(C)c1noc2ncc(-c3nnc(C4CC4)o3)cc12`, for which the inhibition was -9.16%.

For the compound `Fc1ccccc1CNc1nnc(-c2nnc(C3CC3)o2)c2ccccc12`, the inhibition was 23.3%.

`CSc1ncnc2c1sc1nc(-c3ccccc3)c3c(c12)CC(C)(C)OC3`: the inhibition was 9.17%.

With `Cc1cc2c(cc1S(=O)(=O)N1CCC(C(=O)N(C)Cc3ccco3)CC1)OCC(=O)N2`, the inhibition is 26.1%.

Regarding `Cc1cccc(-c2cnc(C(O)c3ccc4c(c3)OCO4)[nH]2)c1` (stereo not drawn), the inhibition was -30.9%.

For the origin of these results see PubChem BioAssay AID1645860 (Buhrlage Lab, Dana-Farber Cancer Institute and Novartis …, 2021).
